Screening results: PubChem BioAssay, Milwaukee Institute for Drug Discovery
Rows were chosen to be rich in hits. Some 6.8% of all compounds tested hit in one or more screens of this group.
Cy5 interf NS3h = Cy5 fluorescence quenchers or enhancers, artefact control for HCV NS3 helicase inhibitor project, biochemical, ChemBridge library, Cy5 readout | 16,000 compounds, 6% hits | fluorescence interference ratio at 100 µM | Cy5-dT15 DNA with NS3h, fluorescence interference; actives lie on both sides; signal over control mean, under 1 quenches | AID 720488, 2013;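 active = compound fluorescence over control fluorescence at most 0.8, a quencher, or at least a set upper limit, an enhancer; inactive = ratio between 0.8 and the set upper limit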
NS3h inh CB = HCV NS3 helicase inhibitors, primary screen, biochemical, fluorescence polarization, ChemBridge library; Hepatitis C virus NS3 helicase; inhibition, % at 100 µM; 16,000 compounds, 1.6% hits; NS3h Cy5-dT15 DNA binding;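 active = inhibition above the average over every tested compound plus 3 SD, cut at about 40% in these data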
* = called active by the depositor.

SMILES	Cy5 interf NS3h	NS3h inh CB
O=c1/c(=C/c2ccco2)sc2nnc(-c3ccccc3)n12	0.94	11
COc1cc(C=C2C(=O)N(C)C(=O)N(C)C2=O)ccc1Oc1ccc([N+](=O)[O-])cn1	0.79*	30
COc1c(Cl)cc(C(=O)Nc2cccc(C(F)(F)F)c2)cc1Cl	0.53*	1
Cc1ccc(S(=O)(=O)N=C2C=CC(=O)C(Br)=C2)cc1	0.94	28
CCCCNC(=O)/C(=C/c1ccc(C)o1)NC(=O)c1ccccc1	0.66*	17
CCOC(=O)C1=C(C)N=c2s/c(=C/c3ccccn3)c(=O)n2C1c1ccccc1Cl (stereo not given)	0.95	28
CCN(CC)C(=O)CN(c1ccc(Oc2ccccc2)cc1)S(C)(=O)=O	0.99	1
CCOc1c(/C=C2\C(=O)NN(c3ccccc3)C2=O)cccc1OC	1	10
Cc1ccc(C)c(NC(=O)/C=C\C(=O)O)c1	0.93	-9
O=C1C=CC(=O)N1c1ccc(SC(F)F)cc1	0.99	20
Cc1ccccc1NC1(c2ccccc2Cl)C(=O)c2ccccc2C1=O	0.74*	9
CCOC(=O)c1cccc(P(=O)(C(C)C)C(C)C)c1	0.98	-4
COc1cc(OC)c(OC)cc1CN1CCN(S(C)(=O)=O)CC1	1	-16
O=C1/C(=C/C(Cl)=C/c2ccc([N+](=O)[O-])cc2)SC(=S)N1c1ccc(O)cc1	1	3
O=C(NCc1cccnc1)/C(=C/c1ccc(-c2cccc(Cl)c2)o1)NC(=O)c1ccccc1	0.85	19
O=C1C=CC(=O)N1c1ccccc1SC(F)(F)F	0.79*	45*
O=C1c2ccc(-c3nc4ccccc4c(=O)o3)cc2C(=O)N1c1ccc(Cl)cc1	1.1	9
CC(=O)Nc1ccc(NC(=O)c2ccc(N3C(=O)c4ccc(C(=O)Nc5ccc(NC(C)=O)cc5)cc4C3=O)cc2)cc1	0.77*	15
Cc1ccc(C(O)(CNCc2ccccc2)c2ccc(Br)cc2)cc1 (stereo not given)	0.93	7
CCOc1ccccc1NC(=O)c1c(NC(=O)C(F)(F)F)sc2c1CCCCC2	1.2*	33
CC(NC(=O)C(=O)NCC1CCCO1)c1ccccc1 (stereo not given)	0.64*	-2
O=C(CC(Nc1ccc(Br)cc1)c1ccc(F)cc1)c1ccccc1 (stereo not given)	0.98	11
COc1ccc(/C=C/C(=O)NC(=S)Nc2ccc(C(C)=O)cc2)cc1OC	0.87	-2
Clc1ccc(-c2noc(C(c3ccccc3)c3ccccc3)n2)cc1	0.99	6
COc1ccc(C2C(=C(O)c3ccccc3)C(=O)C(=O)N2c2cccc(OC)c2)cc1 (stereo not given)	0.96	-11
SMILES	Cy5 interf NS3h	NS3h inh CB
COc1ccc(NC(=O)c2ccc(Cl)cc2)cc1Cl	1	-2
COc1cccc(/C=C2/C(=O)NC(=O)N(c3cc(C)cc(C)c3)C2=O)c1O	1.1	16
CN(c1ccccc1)c1ccc(C=C2C(=O)NC(=O)NC2=O)cc1	1.1	46*
COc1cc(C(=O)NCc2ccc(C)cc2)c([N+](=O)[O-])cc1OC	0.69*	16
O=C1C(Cl)=CC(=NS(=O)(=O)c2ccc(Cl)cc2)c2ccccc21	0.87	-4
COc1ccc(S(=O)(=O)N(CC(=O)Nc2ccc(Br)cc2)c2ccc(C)cc2)cc1OC	0.68*	17
COC(=O)Oc1ccc(/C=C2/C(=O)N(c3ccccc3)N=C2C)cc1OC	1	8
O=C(CCNc1ccc(F)cc1)c1cccs1	1.1	11
COc1ccccc1CNC(=O)c1ccc(CN(c2ccccc2)S(C)(=O)=O)cc1	0.97	7
COc1ccc(C(=O)c2ccccc2)c(OC)c1	0.91	-6
C=CCNC(=O)CN(c1ccccc1)S(=O)(=O)c1ccccc1[N+](=O)[O-]	1	-1
Cc1ccc(C(O)=C2C(=O)C(=O)N(CCCC(=O)O)C2c2ccc(Br)cc2)cc1 (stereo not given)	1.2*	9
O=C1NC(=S)N(c2ccc(Cl)cc2)C(=O)C1=Cc1ccsc1	0.89	26
COc1cc(Br)c(C2C3=C(CC(C)(C)CC3=O)OC3=C2C(=O)CC(C)(C)C3)cc1OC	0.77*	9
Cc1cc(Cl)ccc1OCC(=O)Nc1cccc2nsnc12	1.1	5
CN(C)c1ccc(NC(=O)c2cc(Cl)ccc2Cl)cc1	0.99	45*
CCCC(=O)Nc1ccc(N2CCOCC2)cc1	0.74*	3
COc1ccc(C2CC(C(F)(F)F)n3ncc(C(=O)Nc4cccc(C(C)O)c4)c3N2)cc1OC (stereo not given)	0.7*	8
O=C(Nc1ccc2nn(-c3ccccc3)nc2c1)c1ccc(Cl)c([N+](=O)[O-])c1	0.44*	-8
COc1ccccc1NC(=O)/C(=C/c1ccccc1)c1ccccc1	1.1	1
O=C(NCCCO)/C(=C/c1ccc(-c2cccc([N+](=O)[O-])c2)o1)NC(=O)c1ccccc1	0.79*	9
COc1ccc(C2C(=C(O)c3ccc(Cl)cc3)C(=O)C(=O)N2C)c(OC)c1 (stereo not given)	0.96	-6
CCOc1cc(/C=C2/SC(=S)N(CC)C2=O)ccc1OCc1ccccc1Cl	1.1	3
COc1cc(/C=C2\C(=O)NC(=O)N(c3cc(C)cc(C)c3)C2=O)cc(OC)c1O	1.1	8
COc1cc(C)nc(Nc2nc(C)c3ccc(C)cc3n2)n1	0.91	5
SMILES	Cy5 interf NS3h	NS3h inh CB
CC(=O)Nc1ccc(C(=O)N2CC(C)CC(C)C2)cc1 (stereo not given)	0.69*	4
CCN(CC)c1ccc(/C=N\N2C(=O)c3ccccc3C2=O)cc1	1.2*	7
CCOC(=O)c1c(-c2ccccc2)oc2c([N+](=O)[O-])cc([N+](=O)[O-])cc12	1	14
Cc1cccc(NC(=O)c2ccc3c(c2)OCO3)n1	1	3
Cc1ccc(S(=O)(=O)C(CC(=O)c2ccc(Cl)cc2)c2ccccc2)cc1 (stereo not given)	0.98	2
COC(=O)c1cc(NC(=O)c2cccc(OCc3ccccc3)c2)cc(C(=O)OC)c1	1.2*	3
O=C(CSCc1ccc(F)cc1)Nc1ccccc1	0.93	7
O=C(O/N=C\c1ccc([N+](=O)[O-])cc1)c1cccs1	0.75*	3
COc1ccc(N(CC(=O)NCc2ccccc2)S(=O)(=O)c2ccc(C)cc2)cc1	1.1	5
NC(=S)N/N=C\c1cc2c(cc1[N+](=O)[O-])OCO2	0.79*	10
CN1CCN(C(=O)c2cnn3c2NC(c2ccc(Br)cc2)CC3C(F)(F)F)CC1 (stereo not given)	1	2
O=C1c2ccccc2C(=O)C1(c1ccccc1)[N+](=O)[O-]	0.96	2
CCN1C(=O)/C(=c2/s/c(=C3\C=Cc4ccccc4N3CC)c(=O)n2CC)SC1=S	0.98	3
CCOC(=O)c1ccc(N2NC(=O)/C(=C/c3cccc(OC)c3O)C2=O)cc1	0.85	-2
CC(O)c1cccc(NC(=O)c2nn3c(c2Cl)NC(c2ccco2)CC3C(F)(F)F)c1 (stereo not given)	0.94	11
